Assay outcomes (PubChem)
Only some compounds are listed: those with a hit (about 5.8% of all), similar ones and a draw of the others.
KB-V1 MDR tox = kills drug-selected multidrug resistant KB-V1 cells; AID 1347076; Potency, µM (doses to about 46.1 µM), actives largely listed as cytotoxic; 3.4% of 400,000 active; KB-V1 MDR cells viability, CellTiter-Glo, 72 h; also: % is scaled to controls: 0 for no effect and ±100 for the full control effect; nearly all actives have a fitted effect of over 60% in size
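Readout: CellTiter-Glo luminescence, 10 min after addition. Cells: KB-V1 MDR subline, 72 h at 37 degrees C with compound. Analysis: corrected, normalized data fitted to concentration-effect curves.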
KB-3-1 tox = KB-3-1 parental cell cytotoxicity; KB-3-1 viability, CellTiter-Glo ATP luminescence, 72 h; Potency, µM (doses to about 46.1 µM), actives largely listed as cytotoxic; 1.4% of 400,000 active; also: % is scaled to controls: 0 for no effect and ±100 for the full control effect; nearly all actives have a fitted effect of over 60% in size
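KB-3-1 parental drug-naive adenocarcinoma cells in DMEM/10% FBS, incubated 72 h at 37 C with pin-transferred compounds across a concentration series. Viability by CellTiter-Glo luminescence; concentration-response curves fitted after normalization.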
MCF10A rereplic = DNA re-replication induction in MCF 10a cells | Potency, µM (titrated, usually from 46.1 µM), for the others: top-dose activity, positive = re-replication, actives largely listed as activators | 2.9% of 350,000 active | MCF 10A DNA re-replication, Hoechst nuclear intensity, 48 h; also: % of control where 0% means no effect; nearly all actives have a fitted effect of over 50% in size
SW480 rereplic = DNA re-replication induction in SW480 cells | SW480 DNA re-replication, Hoechst DNA content imaging, 48 h | Potency, µM (titrated, usually from 46.1 µM), for the others: at the top dose re-replication activation, most hits filed as activators | 1.8% of 340,000 active | AID 624297; also: % of control where 0% means no effect; nearly all actives have a fitted effect of over 55% in size
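250 cells/well; 23 nL cpd via pin tool; 48 hr, 37 C, 5% CO2; Hoechst 40 min; imager read of total nuclear intensity, ex 405/em 500-530 nm.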
PINK1 expr mod = PINK1 expression modulation; PINK1 immunofluorescence, high-content cytometry, 24 h; Potency, µM (series often up to 76.6 µM), for the others: at the top dose activation (PINK1 increase), actives largely listed as activators; 0.2% of 410,000 active; AID 624263; active = well fitted activation curve with a large enough effect; inconclusive = small, poorly fitted or top-dose-only effect; cell line not stated here; also: % of control where 0% means no effect; nearly all actives have a fitted effect of over 65% in size
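Readout is PINK1 immunofluorescence, quantified alongside mitochondrial, cell and nuclear markers by laser-scanning microplate cytometry. Cells from a stable line were exposed to compound titrations (5 concentrations) for 24 hours, with CCCP controls.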
12-LOX inh = blocks human arachidonate 12S-lipoxygenase. purified 12hLO, xylenol orange hydroperoxide absorbance. Potency, µM (doses to about 108 µM), without a hit: at the highest dose activity change, negative = inhibition, actives largely listed as inhibitors. P18054. AID 1671190. 1.1% of 580,000 active; also: % is scaled to controls: 0 for no effect and ±100 for the full control effect
Target sequence (P18054 whole entry, looked up): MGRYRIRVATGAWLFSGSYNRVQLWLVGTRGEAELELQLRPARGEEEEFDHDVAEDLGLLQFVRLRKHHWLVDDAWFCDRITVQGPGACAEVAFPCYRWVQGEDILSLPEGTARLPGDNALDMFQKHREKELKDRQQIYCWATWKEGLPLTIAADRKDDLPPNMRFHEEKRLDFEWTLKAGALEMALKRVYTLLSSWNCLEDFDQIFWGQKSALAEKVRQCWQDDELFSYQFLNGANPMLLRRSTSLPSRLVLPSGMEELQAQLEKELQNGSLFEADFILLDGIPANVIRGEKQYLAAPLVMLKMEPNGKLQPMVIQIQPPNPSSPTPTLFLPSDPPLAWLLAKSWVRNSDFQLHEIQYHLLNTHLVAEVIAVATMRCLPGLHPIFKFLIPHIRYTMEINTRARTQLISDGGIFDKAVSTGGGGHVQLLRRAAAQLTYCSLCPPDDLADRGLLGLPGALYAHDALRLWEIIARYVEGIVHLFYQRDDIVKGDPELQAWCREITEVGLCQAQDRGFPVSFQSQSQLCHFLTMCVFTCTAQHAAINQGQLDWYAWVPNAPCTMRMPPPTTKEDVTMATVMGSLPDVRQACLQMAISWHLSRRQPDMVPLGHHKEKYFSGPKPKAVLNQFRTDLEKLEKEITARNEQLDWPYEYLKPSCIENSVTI
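Purified human 12hLO (150 nM final) in 25 mM Hepes, 0.01% Triton X-100, pH 7.0 was preincubated 15 min at room temperature with compound. Then 40 uM arachidonic acid was added, 30 min. Hydroperoxide was read by Fe-XO absorbance ratio 573/405 nm.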
The depositor's hits bear a star; i = inactive; ? = inconclusive; · = no result shown; ! = a repeat was not active; [ ] = dose if it differs, or a comment. Unless noted, calls follow the shape of the dose curve; as a rule, active = well fitted curve in the direction sought with a large enough effect; inconclusive = small, poorly fitted or top-dose-only effect, or another doubt; inactive = no such curve, though single readings can be large; an effect the other way counts as inactive or inconclusive. Potency is read from the fitted curve at half-maximal effect.

SMILES	KB-V1 MDR tox	KB-3-1 tox	MCF10A rereplic	SW480 rereplic	PINK1 expr mod	12-LOX inh
COc1ccc(-c2sc(C(=O)c3ccc(Cl)cc3Cl)cc2CC(=O)O)cc1	?	?	11.6µM*	8.6%	5.6%	?
O=C1Nc2cc(C(=O)NCCN3CCCCCC3)ccc2S/C1=C\c1ccccc1	i	i	?	7.8%	-0.7%	?
CC(C)C(NC(=O)CSCc1ccc([N+](=O)[O-])cc1)C(C)C	18.4µM*	i	?	-0.5%	4.1%	-21.1%
CC(C)(CNC(=S)NC1CC2CCC1C2)N1CCOCC1 (configuration not stated)	·	·	·	·	·	13.0%
COc1ccc(NC(=O)c2n[nH]c3ccccc23)cc1S(=O)(=O)Nc1ccccc1Cl	·	·	·	·	·	5.0%
Cn1nnnc1Sc1ncnc2scc(-c3cccc(C(F)(F)F)c3)c12	?	?	3.26µM*	?	-1.2%	5.4%
Cc1nc(-c2ccccc2)n(CC(=O)Nc2ccc(F)c(Cl)c2)c(=O)c1CCO	·	·	·	·	·	8.1%
CCC1CCc2sc(C(=O)NC3CCCC3)cc2C1 (configuration not stated)	·	·	·	·	·	-2.8%
Cc1ccc(N2CCN(C(=O)c3ccccc3)CC2)c(C)c1	i	i	2.2%	0.3%	-0.4%[38.3 µM]	-20.1%
COc1ccc(/C=C/c2onc(C)c2S(=O)(=O)N2CCC(C(=O)N3CCC(C)CC3)CC2)cc1	i	20.6µM*!	?	15.8%	1.5%	-28.1%
CC(=O)N1C[C@@H]2CCCN3CCC[C@@H]([C@H]23)[C@H]1CCCC(=O)NCc1ccc(C)o1	·	·	·	·	·	51.0%
CCOc1ccc(CN2C(=O)c3ccccc3Sc3ccc(C(=O)NCCCN4CCOCC4)cc32)cc1	?	18.4µM*!	20.6µM*	?	-1.2%	-22.3%
O=[N+]([O-])c1ccc(C=NNc2ccc(S(=O)(=O)O)cc2)cc1	i	i	1.1%	-1.7%	1.1%	?
O=C(O)Cc1ccc(C(=O)c2ccc(Cl)cc2Cl)s1	i	i	1.2%	-2.2%	2.7%	-24.6%
Cc1cccn2cc(COc3ccc(-c4ccccc4)cc3)nc12	?	i	16.4µM*	-9.2%	-0.5%	-18.0%
C=CCNC(=O)CN1CCN(c2nc(-c3ccccc3)nc3ccccc23)CC1	·	·	·	·	·	3.8%
CC(CNC(=O)c1ccc2nccnc2c1)c1ccccc1 (configuration not stated)	·	·	·	·	·	-10.8%
Cc1cc(Br)ccc1OCCCCN1CCC(C)CC1	?	i	7.31µM*	?	6.8%	-4.7%
CCN(CC(=O)Nc1ccc(OC)cc1)C(=O)c1ccc2c(c1)NC(=O)CS2	i	i	-23.5%	55.9%	-2.1%	8.91µM*
Cc1ccc(S(=O)(=O)N(C)c2ccc(C(=O)NCC(c3ccco3)N(C)C)cc2)cc1 (configuration not stated)	i	i	9.2µM*	-1.4%	-1.0%	344.6%
O=C(Nc1ccc(Cl)cc1C(=O)NCCN1CCOCC1)c1ccc(Cl)cc1Cl	4.61µM*	i	0.6%	0.0%	1.0%	-22.9%
Oc1ccc(-c2csc(Nc3cccc4ccccc34)n2)cc1O	i	i	?	18.0%	5.8%	12.6µM*
CCOC(=O)C1CCCN(S(=O)(=O)c2cc(-c3nc(-c4ccc(Cl)cc4)no3)sc2C)C1 (configuration not stated)	·	·	·	·	·	1.6%
COc1ccc2[nH]c(C)c(CCNC(=S)Nc3cc(C)ccc3C)c2c1	i	i	?	16.4µM*	11.8%	?
CCCCCc1c(-c2ccccc2OC)ncn1CCc1ccccc1OC	11.6µM*	23.1µM*	·	·	?	-46.9%
